Among all 190,000 compounds or so, about 1,300 (0.68%) were called active. This excerpt belongs to a sample that is enriched for actives. Values without a mark were called inactive. No stated cut-off is given here; in the data, active means inhibition above about 50%; inactive means the rest.

Chain of Mannose-6-phosphate isomerase (Homo sapiens) (P34949 whole entry, looked up): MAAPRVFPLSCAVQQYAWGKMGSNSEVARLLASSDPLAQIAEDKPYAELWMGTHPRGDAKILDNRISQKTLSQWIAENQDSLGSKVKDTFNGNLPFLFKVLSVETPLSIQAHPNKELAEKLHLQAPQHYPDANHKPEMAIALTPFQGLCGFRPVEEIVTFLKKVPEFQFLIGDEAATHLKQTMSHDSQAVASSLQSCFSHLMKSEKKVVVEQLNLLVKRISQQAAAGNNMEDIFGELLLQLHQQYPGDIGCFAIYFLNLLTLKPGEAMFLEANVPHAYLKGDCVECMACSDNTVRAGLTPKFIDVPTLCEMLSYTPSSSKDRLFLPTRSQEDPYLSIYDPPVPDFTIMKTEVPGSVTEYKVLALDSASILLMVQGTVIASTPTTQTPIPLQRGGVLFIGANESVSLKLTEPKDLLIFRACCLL

The test concerns the target Mannose-6-phosphate isomerase (Homo sapiens) (UniProt P34949). The experiment in a line: MPI inhibition at elevated mannose 6-phosphate – biochemical, fluorescence intensity, high mannose 6-phosphate, primary screen (AID 1220). Conditions: recombinant PMI enzyme, coupled fluorescence intensity; at 20 µM; hits give high values.
In general, inhibition refers to the drop in the measured response relative to a control, in per cent. Take `CSc1nc(O)c(C2OC(=O)c3ccccc32)c(=O)[nH]1` (stereo unspecified): the inhibition is 8.9%.
As for `CC(Sc1nnc(NC2CCCCC2)s1)C(=O)Nc1ccc2c(c1)C(=O)c1ccccc1C2=O` (stereo unspecified), the inhibition was -14.7%.
With `COc1ccc([N+](=O)[O-])cc1NC(=O)Nc1cccc(Cl)c1`, the inhibition is -1.5%.
Under `O=C(COC(=O)Cc1ccccc1[N+](=O)[O-])NCc1ccccc1Cl` stands -4%.
Under `Cc1ccc(CN(Cc2ccco2)C(=S)Nc2ccccc2C)cc1` stands 8.6%.
Under `CC1(C)CC(=O)C2=C(C1)NC(=O)NC2c1ccccc1` (stereo unspecified) stands -2.6%; under `COc1ccc(NC(=O)Cn2cc(S(=O)(=O)Cc3ccccc3)c3ccccc32)c(OC)c1`, 16.9%.
For the molecule `COc1ccc(/C=N/Nc2nc(N3CCCC3)nc(N3CCCC3)n2)c(OC)c1OC`, the inhibition was 4%.
With `COc1cc2nc(CN3CCC(Cc4ccccc4)CC3)[nH]c(=O)c2cc1OC`, the inhibition was -12.9%.
As for `Cc1ccc(NC2=C(NCCO)C(=O)c3ccccc3C2=O)cc1`, the inhibition was 47.8%.
Regarding `COc1ccc(C=Nc2cccc3ncccc23)cc1`, the inhibition was 63.3% (active).
Under `O=C1c2ccccc2-c2onc3ccc(N4CCCC4)c1c23` stands 62.6% (active); under `COC(=O)CP(=O)(c1ccccc1)c1ccccc1`, -5.8%; under `Nc1ccc(Cc2ccc(N)c(O)c2)cc1O`, 46.8%.
For the molecule `CCOC(=O)C1=C(c2ccccc2)NC(SC)=C(C#N)C1c1cccnc1` (stereo unspecified), the inhibition was 3.3%.
Under `CC(C)c1nccn1S(=O)(=O)c1cccc([N+](=O)[O-])c1` stands -2.8%; under `CC(=O)c1ccc(N2CCN(C(=O)Nc3ccc(C)cc3)CC2)cc1`, -1.7%; under `CCc1ccc2c(c1)CCCN2C(=O)c1ccccc1C(=O)O`, -10%.
Turning to `CC(NC(=O)c1cc(-c2ccc(Br)cc2)on1)c1ccccc1` (stereo unspecified), the inhibition was -3.3%.
Under `CCOC(=O)CSc1nc2c(c(=O)[nH]c(=O)n2C)n1CCc1ccccc1` stands 8.8%; under `Cc1ccc(-c2cc(C)nc3nc(N)nn23)cc1`, 4.6%.
Under `CCOc1cc(N2CCOCC2)c(OCC)cc1NC(=O)c1ccc(NC(C)=O)cc1` stands 26.1%; under `O=C(Oc1ccc2ccc(O)cc2c1)C1CCCCC1`, 55% (active).
Under `Cc1ccc(Cl)cc1NC1=C/C(=N\S(=O)(=O)c2cccs2)c2ccccc2C1=O` stands 16.4%.
On to `CCN(CC)c1ccc(O)c(C=Nc2ccc(C)c(C)c2)c1`, for which the inhibition was 57% (active).
`O=C(CCOc1ccccc1)Nc1cccc(S(=O)(=O)Nc2ccccc2Cl)c1`: the inhibition was 13.1%.
Under `CC(=O)NC(c1cccs1)c1cc([N+](=O)[O-])c2cccnc2c1O` (stereo unspecified) stands 43.2%.
Under `N#C/C(=C\c1ccncc1)C(N)=O` stands 17.1%; under `CCCCCCNC(=O)Nc1ccccc1`, 0.8%; under `COc1ccc2[nH]c(=O)c(CNc3ccccc3)cc2c1`, 44.2%.
For the molecule `COC(=O)/C=c1/s/c(=C(\C#N)C(=O)NCc2ccco2)n(-c2ccccc2)c1=O`, the inhibition is -5.5%.
Under `Fc1ccc(CN2CCCCCCC2)cc1` stands -6.8%; under `Cn1c(-c2ccccc2)c(C(=O)CCl)c2ccccc21`, -33.5%.
Consider `COc1ccc(C)cc1NC(=O)CN(C)S(=O)(=O)c1cccs1`, for which the inhibition was 1.9%.
Under `CCOC(=O)c1nn(-c2ccc(F)cc2)c(=O)c2c(N)scc12` stands 62.3% (active); under `Oc1ccc(/C=N/Nc2nc(N3CCCCCC3)nc(N3CCCCCC3)n2)c(O)c1`, 19.9%; under `COc1cc(/C=N/NC(=O)c2cc(C)n(-c3ccc(F)cc3)c2C)cc(OC)c1O`, 51.9% (active).
Under `Cc1ccc2c(c1C)OC(=O)CC2(C)C` stands -5.5%; under `O=C(NCc1ccccc1)Nc1cccn(Cc2ccccc2Cl)c1=O`, 38.2%.
Under `Cn1cc(C2N3CC4(C)CN2CC(C)(C3)C4=O)c2ccccc21` (stereo unspecified) stands 4.5%.
As to `CCCc1nc2c(sc3nc4c(cc32)COC(C)(C)C4)c(=O)n1CCN(CC)CC`, the inhibition is -0.7%.
Under `Oc1ccc(/C=N/NC(=S)Nc2cccnc2)cc1O` stands 6.3%; under `CC(C)C(=O)NC(c1ccccc1)c1cc([N+](=O)[O-])c2cccnc2c1O` (stereo unspecified), 60.9% (active).
Under `Cc1ccc(OCCOCCn2cnc3ccccc3c2=O)c([N+](=O)[O-])c1` stands 52.1% (active).
As for `COc1cc(CN2CCC(C(=O)NC3CCCC3)CC2)cc(OC)c1O`, the inhibition is 63.9% (active).
For the molecule `Cc1c(Cc2ccccc2)c(=O)oc2c(CN(C)C)c(O)c(Cl)cc12`, the inhibition was 7.5%.
Under `CCOC(=O)c1cc(-c2ccc(C)cc2)n(CCC(=O)NCCN(C)C)c1C` stands 5.6%.
Under `CC(Sc1nc(NCc2ccccc2)nc(N2CCOCC2)n1)C(=O)Nc1ccccc1` (stereo unspecified) stands 12.4%; under `Cc1c(C(=O)Nc2ccccc2)sc2nc[nH]c(=O)c12`, 8.6%.
Under `CN1CC=C2C(C#N)=C(N)C(C#N)(C#N)C(CCc3ccccc3)C2C1` (stereo unspecified) stands 17.3%; under `CC1CCCCN1CCNC(=O)Cn1nc(-c2ccccc2)ccc1=O` (stereo unspecified), -4.4%.
In the case of `COc1ccc(NC(=O)CC2C(=O)N(C)C(=S)N2CCc2ccccc2F)cc1` (stereo unspecified), the inhibition is 8.1%.
As for `COc1cc(C2C(C#N)=C(N)Oc3c2ccc2ccccc32)ccc1OCC(=O)Nc1ccc(C)cc1` (stereo unspecified), the inhibition was 24.1%.
`CCOc1ccccc1NC(=O)c1ccc2nccnc2c1`: the inhibition was 14.2%.
Turning to `CCCNS(=O)(=O)c1ccc(CCC(=O)Nc2ccc3c(c2)OCO3)cc1`, the inhibition was 10.1%.
For `CC1=C(C#N)C(=O)NC(=O)/C1=C\c1ccc(-c2cc(C)c(C)cc2[N+](=O)[O-])o1`, the inhibition was 52.8% (active).
Under `COc1cccc(NC(=O)c2ccc(NCCCN3CC(C)CC(C)C3)c([N+](=O)[O-])c2)c1` (stereo unspecified) stands -12.8%.
Under `O=C(NC1CCCCC1)C(c1ccccc1)N(C(=O)c1cccs1)c1ccc2c(c1)OCO2` (stereo unspecified) stands -2.5%; under `CCOc1cc(Cl)c(NC(C)=O)cc1OCC`, -3.5%; under `O=C(CCNc1ccc(Br)cc1)c1cccc([N+](=O)[O-])c1`, 40.5%.
Under `O=C(N/N=C\c1ccc(-c2ccccc2[N+](=O)[O-])o1)C1COc2ccccc2O1` (stereo unspecified) stands 55.3% (active); under `CCCn1nc(C(=O)NCc2ccccn2)c2ccccc2c1=O`, -1.4%; under `Cc1cc(-n2c(C)cc(C(=O)COc3ccccc3[N+](=O)[O-])c2C)no1`, 9.1%.
For the molecule `N#CC1=C(N)Oc2c(ccc3ccccc23)C1c1cccs1` (stereo unspecified), the inhibition was 3.4%.
Take `CCC(=O)Nc1cccc(NC(=O)COc2ccc(OC)cc2)c1`: the inhibition is 6.7%.
Under `CN1C(=O)c2ccccc2N(C)C1c1cccs1` (stereo unspecified) stands 10%; under `CCc1ccccc1NC(=O)c1cccc(Oc2ccc([N+](=O)[O-])cc2Cl)c1`, 6.1%; under `Nc1nn2c(-c3ccccc3)cc(=O)[nH]c2c1N=Nc1ccc(Br)cc1`, 12.3%.
For the molecule `O=C(c1ccc(S(=O)(=O)c2ccccc2)cc1)N1CCc2ccccc2C1`, the inhibition was 60.2% (active).
Under `O=C(O)CCN1C(=O)/C(=C\c2ccc(-c3nc4ccccc4s3)o2)SC1=S` stands 7.1%; under `CCCC(=Nc1ccc(N)cc1)C1=C(O)C(C(=O)OC)C(C)(C)CC1=O` (stereo unspecified), 28.8%.
As to `CC(=O)Nc1ccc(S(=O)(=O)N=S(C)(C)=O)cc1`, the inhibition is 15.7%.
Under `COC(=O)C1=C(C)OC(N)=C(C#N)C1c1ccccc1` (stereo unspecified) stands -8.8%; under `O=C(COC(=O)/C=C/c1cccc([N+](=O)[O-])c1)NCCCN1CCCC1=O`, -2.9%; under `CCOC(=O)c1c(NC(=O)CSc2nnc(CNC(=O)c3ccco3)n2C)sc2c1CCC2`, 4.5%.
In the case of `O=C(NC(=S)Nc1nc(-c2ccc(Cl)cc2)cs1)c1cccs1`, the inhibition was -11.6%.
Take `c1ccn2c(Cc3nnc4ccccn34)nnc2c1`: the inhibition is -7.1%.
With `COc1cc(C(F)(F)F)nc(-c2ccccn2)n1`, the inhibition is 4.9%.
For the molecule `O=C(Cc1csc(N2CCOCC2)n1)N/N=C/c1cccc(O)c1`, the inhibition is 6.6%.
Under `CCS(=O)(=O)N1CCN(S(=O)(=O)c2ccccc2)CC1` stands 1.8%.
Turning to `CC1(CC(=O)N/N=C/c2ccc(OCc3ccc(Cl)cc3Cl)cc2)OCCCO1`, the inhibition was 10.6%.
Under `COc1ccc(Br)cc1C1CC(=O)N2CN(Cc3ccccc3)CSC2=C1C#N` (stereo unspecified) stands 55.7% (active); under `C/C(=C/C(=O)N1CCc2ccccc21)C(=O)O`, 2.1%.
With `COc1cc(C=Nc2cccc(C)c2)c(O)c([N+](=O)[O-])c1`, the inhibition was 34%.
Under `O=C1OCC(CO)(CO)N=C1NNc1cc(Cl)ccc1Cl` stands -81.3%; under `CS(=O)(=O)c1ccccc1-c1nc(-c2cccc(Cl)c2)no1`, 9.9%; under `Cc1nnc(NC(=O)Oc2ccccc2)s1`, 4.4%.
Under `COc1ccc(CN=Cc2c(C(F)(F)F)[nH][nH]c2=O)cc1` stands -0.7%; under `Cc1nc2ccccc2c(=O)n1/N=C/c1c(O)ccc2ccccc12`, 17.6%; under `Cc1ccc(S(=O)(=O)Nc2cccc3cccnc23)cc1`, 16.3%.
Under `COc1ccc(N2C(=O)C(Cl)=C(N(CCO)Cc3ccccc3)C2=O)cc1` stands 3.2%.

Values taken from PubChem BioAssay AID1220 (Sanford-Burnham Center for Chemical Genomics, 2008).
